According to PubChem BioAssay AID2685 (National Center for Advancing Translational Sciences (NCATS), 2010):
Several values for one entry are separate records, joined by “and”; a condition that tells them apart may be missing. Equal entries are not always repeated. The whole screen tested about 320,000 compounds, of which about 2,100 (0.66%) were called active. Inconclusive results (about 53%) are left out. The call rests on the fitted dose curve; in most records, active means well fitted inhibition curve with a large enough effect in the signal ratio, with a control signal flat (not every such curve was filed as active); inconclusive means small, poorly fitted or top-dose-only effect, or effect the other way, or a change in a side signal; inactive means flat fitted curve, though single readings scatter; the % refers to the signal ratio. The list comes from a sample in which actives are over-represented; it also holds similar structures and randomly drawn compounds.

test: qHTS Assay for Lipid Storage Modulators in Drosophila S3 Cells; conditions: BODIPY lipid droplet fluorescence, 18-24 h, cells fed with added oleic acid; cell number change: measured here: cell count max response; series mostly up to 46.1 µM;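 on cell number change: cells counted by Cell Tracker Red CMTPX staining in the red channel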; on lipid storage change, negative = inhibition: on the % scale 0 is the no-effect control and ±100 the full control effect
In short: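 Laser-scanning cytometry quantifies lipid droplet accumulation (500–530 nm total intensity; droplet/cell object ratio) in oleic acid-fed (400 uM added) Drosophila S3 cells treated with a concentration series. 20 uM Triacsin C defined 100% inhibition.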
Potency means the concentration at half of the fitted maximal effect.

Row | Structure (SMILES) | Potency | cell number change [%] | lipid storage change, negative = inhibition
1 | NC(=O)/C=C\c1cn(-c2ccccc2)nc1-c1ccc2c(c1)OCCO2 | inactive | 13.6 | –
2 | CCOC(=O)/C(=C\c1cccc(O)c1)c1nc2sc(C)c(C)c2c(=O)[nH]1 | 20.6 µM (active) | -21.1 | –
3 | Cc1ccccc1NC(=S)C1=C(O)c2sccc2N(C)S1(=O)=O | inactive | – | –
4 | Cn1c(Sc2ccc(C(=O)O)cc2[N+](=O)[O-])nnc1-c1ccccc1 | inactive | 9.56 | –
5 | Cc1cccn2c(CN(C)CC3Cc4ccccc4O3)c(C(=O)N3CCCCC3)nc12 (centres undefined) | inactive | -1.06 | –
6 | O=c1c(Cc2c(F)cccc2Cl)c(O)ccn1CCc1ccccn1 | 14.1 µM (active) | -22 | –
7 | CCn1c(CNc2ccc(C)cc2)nnc1SCC(=O)NCc1ccccc1 | inactive | -12.4 | –
8 | CCOC(=O)c1c[nH]c2c(C)cc(C)cc2c1=O | inactive | -13.9 | –
9 | Cc1nc(CN2CCCC2=NC#N)n(-c2ccccc2)n1 | inactive | 7.55 | –
10 | Cc1nn(CC(=O)NCCc2ccc(Cl)cc2)c(=O)c2cccn12 | inactive | 14.2 | –
11 | CCOc1cc(-c2ccc3c(c2)OCO3)cc(=O)c2c(C)oc(C)c12 | inactive | -26.2 | –
12 | O=C(COc1ccc(S(=O)(=O)Nc2ccccc2)cc1)NCc1cccnc1 | inactive | -1.79 | –
13 | O=C(CCCN1C(=O)c2ccccc2C1=O)Nc1ccc(Br)cn1 | inactive | 16.2 | –
14 | CCOc1ccc(-n2ccnc(SCC(=O)NCCc3ccccc3)c2=O)cc1 | inactive | -8.43 | –
15 | CN(c1cccc(NC(=O)CN(c2cccc(Cl)c2)S(=O)(=O)c2ccc(Cl)cc2)c1)S(C)(=O)=O | inactive | -18.4 | –
16 | COc1ccc(S(=O)(=O)NC2CCCC2)cc1Cl | inactive | – | –
17 | O=C(CS(=O)(=O)c1ccccc1)Nc1ncc([N+](=O)[O-])s1 | inactive | -6.25 | –
18 | COc1ccc(CCN(C)C(=O)c2cc(-c3ccccc3)nc3ccccc23)cc1OC | inactive | -2.7 | –
19 | CC(=O)Nc1ccc(Nc2nnc(-c3ccc(O)cc3)c3ccccc23)cc1 | inactive | 9.07 | –
20 | Cc1ccc(-n2ncc3c(=O)n(-c4ccc(C)c(C)c4)c(C)nc32)cc1 | inactive | -21 | –
21 | Cc1nnc2c(NC3CCCC3)nc3ccccc3n12 | inactive | 9.22 | –
22 | O=C(Cn1nc(Cc2cccnc2)c2ccccc2c1=O)Nc1cccnc1Cl | inactive | 1.33 | –
23 | COc1ccc(C2CC(c3ccc(Br)cc3)=NN2C(=O)CSC2=NCCS2)cc1 (centres undefined) | inactive | -2.75 | –

Row | Structure (SMILES) | Potency | cell number change [%] | lipid storage change, negative = inhibition
24 | Cc1ccc(S(=O)(=O)Cc2cc(F)c([N+](=O)[O-])cc2[N+](=O)[O-])cc1 | 0.411 µM (active) | 20.1 | –
25 | CC(C)Oc1ccc(S(=O)(=O)N2CCOCC2)cc1NC(=O)C1CCCCC1 | inactive | 17 | –
26 | O=C(NCCCn1ccnc1)Nc1ccc(Cl)cc1 | inactive | -5.93 | –
27 | NNC(=O)COc1ccc2oc3c(c2c1)CCCC3 | inactive | 10.5 | –
28 | CCOC(=O)C1CCN(C(=O)Cn2cnc3sc(C)c(S(=O)(=O)N4CCOCC4)c3c2=O)CC1 | inactive | 1.25 | –
29 | O=S(=O)(NC(=NCc1ccccc1)c1ccccc1)c1ccc(Br)cc1 | inactive | 2.37 | –
30 | CCCn1c(=N)n(CC(O)c2ccco2)c2ccccc21 (centres undefined) | inactive | 16.8 | –
31 | Cc1cc(-n2nc(C)cc2C)n2nc(C)c(-c3ccc(Cl)cc3)c2n1 | inactive | 1.87 | –
32 | CCOc1ccc(NC(=O)CCC(=O)NNC(=O)Nc2ccc(Cl)cc2)cc1 | inactive | 10.6 | –
33 | CC(C)(C)c1cc(S(=O)(=O)CCc2ccncc2)cc(C(C)(C)C)c1F | inactive | -5.56 | –
34 | Cc1cc(C)cc(NC(=O)Cc2ccc(-n3cccc3)cc2)c1 | inactive | -7.37 | –
35 | CSCC(=O)N1CCCC(N2CCN(c3cccc(C(F)(F)F)c3)CC2)C1 (centres undefined) | 13 µM (active) | 7.35 | –
36 | CCCOc1ccc(CCC(=O)O)cc1 | inactive | 1.83 | –
37 | CCOc1cc(/C=C2\COc3ccccc3C2=O)ccc1OCC(=O)N(C)C | inactive | -5.65 | –
38 | CN(Cc1ccco1)c1ncnc2ccc(-c3ccoc3)cc12 | -1.69% and -0.798% | – | –
39 | COc1ccc(S(=O)(=O)N2CCCCC2)cc1NC(=O)CNc1ccc(F)cc1C | inactive | 11.8 | –
40 | O=c1[nH]c2ccc(S(=O)(=O)N3CCCCC3)cc2o1 | inactive | 2.33 | –
41 | CC1=C(C(=O)N2CCc3ccccc32)C2(CCC(C)CC2)OC1=O (centres undefined) | inactive | -7.54 | –
42 | COc1ccc2c(c1)C1=NN(/C(C)=C\C(C)=O)C(c3ccccc3)C1CC2 (centres undefined) | inactive | -20.1 | –
43 | O=C(COC(=O)C1CCC(=O)N1)Nc1ccc(Cl)cc1Cl (centres undefined) | inactive | -17 | –
44 | CS(=O)(=O)N(CC(=O)NCC1CCCO1)c1ccc(Cl)c(Cl)c1 (centres undefined) | inactive | -7.69 | –
45 | C=CCNC(=S)NNC(=O)C(CCCC)CC(C)O (centres undefined) | 29.1 µM (active) | -5.26 | –
46 | O=C(COC(=O)c1cccc(S(=O)(=O)N2CCOCC2)c1)Nc1ncc(C(F)(F)F)cc1Cl | 23.1 µM (active) | -11.5 | –

Row | Structure (SMILES) | Potency | cell number change [%] | lipid storage change, negative = inhibition
47 | COc1ccc(NC(=O)C2CCCN2c2nn3c(=O)cc(C)nc3s2)cc1 (centres undefined) | inactive | 13.8 | –
48 | CN=C(Nc1ccc(C(=O)OC)s1)c1ccccc1 | inactive | – | –
49 | O=C(NC1CCN(C(=O)NCc2ccccc2)CC1)c1cccc(F)c1 | 29.1 µM (active) | 11.7 | –
50 | CN(C)CCCNS(=O)(=O)c1ccc(N2CCN(Cc3ccc4c(c3)OCO4)CC2)c([N+](=O)[O-])c1 | inactive | -3.81 | –
51 | CCN(CC(=O)Nc1ccccc1OC)C(=O)C1CCC1 | inactive | 0.934 | –
52 | O=C(c1ccc2c(c1)OCO2)C1CCCN(Cc2cc(F)ccc2-n2cccn2)C1 (centres undefined) | inactive | 10 | –
53 | CC1=NN(C(C#N)c2ccc(F)cc2)C(c2ccccc2)C1 (centres undefined) | inactive | -11.4 | –
54 | O=C(NC1CC1)C1CCN(C(=O)c2ccccc2Cl)CC1 | inactive | – | –
55 | COc1ccc(C(=O)Nc2cc3c(cc2OC)CCCC3)cc1Br | inactive | -12.7 | –
56 | COc1ccc(C(=O)/C=C/c2ccc(O)cc2)cc1 | inactive | -17.3 | –
57 | Cc1ccc(NC(=S)NC(CO)C(O)c2ccc([N+](=O)[O-])cc2)cc1 (centres undefined) | inactive | -1.73 | –
58 | OCc1nc2ccccc2n1CC(O)Cn1ccc2ccccc21 (centres undefined) | inactive | – | –
59 | Cc1ccc(/C=N/NC(=O)CSc2nc3ccccc3[nH]2)o1 | inactive | 23.1 | –
60 | O=S(=O)(NC(=NCCc1ccc(Cl)cc1)c1ccccc1Cl)c1cccs1 | inactive | 1.69 | –
61 | Cc1cc(-c2ccc(C)c(S(=O)(=O)N3CCN(c4ccccn4)CC3)c2)on1 | inactive | -26.7 | –
62 | Cc1cc(C(=O)NCCCN2CCN(c3cc(Cl)ccc3C)CC2)n(-c2ccccc2)n1 | – | 12.1 | -3.15% [at 9.22 µM] (inactive)
63 | COc1ccccc1/C=C/C(=O)Nc1cccnc1 | 5.8 µM (active) | -14.6 | –
64 | CCOC(=O)C(C(=O)NCCCN1CCOCC1)C1CCCCC1 (centres undefined) | inactive | 5.53 | –
65 | O=C(O)CCCCCN1C(=O)/C(=C\c2ccncc2)SC1=S | 3.26 µM (active) | -19.2 | –
66 | O=C(c1c[nH]c(C(=O)C(Cl)(Cl)Cl)c1)c1ccccc1Cl | 25.9 µM (active) | -14.7 | –
67 | CCOc1ccccc1N=C1SC(CC(=O)Nc2ccc(OC)cc2OC)C(=O)N1CCC1=CCCCC1 (centres undefined) | 25.9 µM (active) | -18.8 | –
68 | CC1CC(C)CN(S(=O)(=O)c2ccc3c(c2)C(C)(C)C(=O)N3C)C1 (centres undefined) | inactive | 26.4 | –
69 | Cc1cc(C)c2c(N)c(C(=O)Nc3ccc(C)c(C)c3)sc2n1 | inactive | -1.35 | –

Row | Structure (SMILES) | Potency | cell number change [%] | lipid storage change, negative = inhibition
70 | O=C(O)CCC(=O)Nc1ccc(N=Nc2ccccc2)cc1 | inactive | -12.6 | –
71 | COCC(=O)Nc1ccc(C(C)C)cc1 | inactive | 24.3 | –
72 | CCCNC(=O)CC(NS(=O)(=O)c1ccc(Cl)cc1)c1ccco1 (centres undefined) | inactive | 17.5 | –
73 | S=C1NCCOCCNC(=S)NCCOCCOCCN1 | inactive | 28 | –
74 | CCSc1nc(=S)n(CC)c(C)c1C(C)=O | inactive | 11 | –
75 | CC(=O)Nc1ccc(NC(=S)NC(=O)/C=C/c2ccco2)cc1 | 4.61 µM (active) | -27.7 | –
76 | Cn1nc(-c2ccccc2)c(CO)c1Oc1cccc(C(F)(F)F)c1 | inactive | 9.06 | –
77 | O=C(CCC(=O)c1ccc(F)cc1)Nc1cccc(C(F)(F)F)c1 | inactive | -4.38 | –
78 | CCC(C)C(NC(=O)c1ccc(Cl)cc1)C(=O)O (centres undefined) | inactive | -1.98 | –
79 | Cc1ccn2c(C(=O)NNC(=O)Nc3ccc(Cl)cc3)c(C)nc2c1 | inactive | -7.08 | –
80 | COc1ccccc1NC(=O)CN1CCOCC1 | inactive | 25.4 | –
81 | CCOc1cccc(CN2CCC(Oc3ccc(C(=O)NCc4ccccn4)cc3)CC2)c1 | inactive | – | –
82 | O=C(NCCN1CCCC1)C1CCN(S(=O)(=O)N2CCC3(CC2)OCCO3)CC1 | 29.1 µM (active) | -14.5 | –
83 | O=[N+]([O-])c1cc([N+](=O)[O-])c2n[nH]c(-c3ccccc3)c2c1 | inactive | 17.9 | –
84 | CC1(c2ccccc2Cl)NC(=O)N(CC(=O)NCCC2=CCCCC2)C1=O (centres undefined) | inactive | – | –
85 | COc1cc(/C=C2\SC(=S)N(CC(=O)Nc3ccc(O)cc3)C2=O)cc(OC)c1OC | inactive | 19.7 | –
86 | CCn1cnc2c1c(=O)n(CC(=O)OC(C)C(N)=O)c(=O)n2Cc1ccccc1 (centres undefined) | inactive | 10.8 | –
87 | CCOC(=O)c1ccc(NC(=O)CCc2nc(-c3ccc(C)cc3)no2)cc1 | inactive | – | –
88 | CCOc1ccc(C(=O)NC(C(=O)NCC(c2cccs2)N(C)C)C(C)C)cc1 (centres undefined) | inactive | -5.63 | –
89 | Cc1ccccc1NC(=O)C(=O)NC(C)CCc1ccccc1 (centres undefined) | 7.31 µM (active) | 7.44 | –
